These results are taken from PubChem BioAssay AID624405 (Broad Institute, 2012).

The whole screen tested about 1,900 compounds, of which about 250 (13%) were called active. About 4% were inconclusive and are not listed.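 How the source made its calls: active means fitted curve reaches 40% rescue activity at or below the top valid dose, in every test run; inconclusive means test runs disagree, some active and some inactive; inactive means every run misses the threshold or moves the wrong way.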 The list is a sample of the results. Where a call stands in place of a potency, no number is given. Potency and affinity values are given separately.

This experiment is described as follows: suppressors of statin myotoxicity in myotubes, dose response, cell-based, C2C12 myotubes, ATP luminescence, cherry pick (AID 624405).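 Further: myotubes are challenged with simvastatin at 10 µM to lower ATP.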 To be noted: C2C12 myotubes + simvastatin, 48 h, scaled: DMSO wells 0, geranylgeraniol wells 100; series mostly up to 19.5 µM.
With `C[C@H](CO)N1C[C@H](C)[C@@H](CN(C)Cc2ccc(-c3ccccc3)cc2)Oc2ccc(NC(=O)Cc3cn(C)c4ccccc34)cc2CC1=O`, the outcome was inactive.
Next, `C[C@@H]1CN([C@H](C)CO)C(=O)c2cccc(NS(=O)(=O)c3cccs3)c2O[C@@H]1CN(C)Cc1ccc(Oc2ccccc2)cc1`: “inactive”.
Next, `Cc1cc(C(=O)CSc2nnnn2-c2ccccc2)c(C)n1CCc1ccccc1`: “inactive”.
Regarding `CC1Cc2ccccc2N1C(=O)C1CCN(S(=O)(=O)Cc2ccccc2)CC1` (stereo not given), the outcome was inactive.
Next, `CCOC(=O)c1ccc(-c2c(C(=O)OCC)oc3cc(O)c(CC)cc3c2=O)o1`: “inactive”; `Cc1cccc(C(=O)N2CCC(n3nnc4cc(F)ccc43)CC2)c1`: “inactive”; `CS(=O)(=O)c1ncc(Cl)c(C(=O)Nc2ccc(OC(F)F)cc2)n1`: “inactive”.
Next, `COc1ccccc1NC(=O)CN1C(=O)CCS(=O)(=O)c2ccccc21`: “inactive”; `Cc1cccc(C)c1NC(=O)c1nc(S(=O)(=O)Cc2ccccc2)ncc1Cl`: “inactive”.
With `CCC(NS(=O)(=O)c1ccc(C)cc1)C(=O)Nc1ccc(NC(C)=O)cc1` (stereo not given) the entry was “inactive”; with `Cc1noc(C)c1NC(=O)Nc1ccc2c(c1)C(=O)N([C@H](C)CO)C[C@@H](C)[C@H](CN(C)C(=O)Nc1ccccc1)OCCCC[C@@H](C)O2`, “inactive”.
With `CN1C[C@@H]2[C@H](c3ccccc31)[C@H](CO)N2Cc1ccccc1`, the result was inactive.
Next, `Nc1nc(CSc2nnnn2-c2ccccc2)nc(N2CCCc3ccccc32)n1`: “inactive”; `COC(=O)c1c(C)noc1-c1cc(C)on1`: “inactive”; `C[C@@H]1CN([C@H](C)CO)C(=O)c2cc(NC(=O)Nc3ccc(F)cc3)ccc2O[C@@H](C)CCCCO[C@@H]1CN(C)S(=O)(=O)c1cccs1`: “inactive”.
Next, `COc1cccc(-c2cnc3c(c2)C(=O)N([C@H](C)CO)C[C@H](C)[C@H](CN(C)Cc2cccc(C)c2)O3)c1`: “inactive”; `C[C@@H]1CN([C@H](C)CO)C(=O)c2cc(NS(C)(=O)=O)ccc2O[C@@H](C)CCCCO[C@H]1CN(C)S(=O)(=O)c1ccc(Cl)cc1`: “inactive”; `COc1ccc(NC(=O)Nc2ccc3c(c2)C(=O)N([C@@H](C)CO)C[C@@H](C)[C@@H](CN(C)CC2CCCCC2)OCCCC[C@H](C)O3)cc1`: “inactive”.
With `CCCCn1c(SCc2ccccn2)nc2c1c(=O)n(C)c(=O)n2C` the entry was “inactive”; with `CCCCCn1c(N2CCC(C(N)=O)CC2)nc2c1c(=O)[nH]c(=O)n2C`, “inactive”; with `Cc1cccc(Cn2c(N3CCCCC3C)nc3c2c(=O)[nH]c(=O)n3C)c1` (stereo not given), “inactive”.
For the compound `CCOCCn1c(N2CCN(c3ccc(OC)cc3)CC2)nc2c1c(=O)[nH]c(=O)n2C`, the outcome was inactive.
Next, `O=C(Nc1ccc2nn(-c3ccccc3)nc2c1)c1cccnc1`: “inactive”.
Next, `O=C(CSCc1ccc(Cl)cc1)N/N=C/c1ccccc1`: “inactive”; `C[C@@H]1CN([C@@H](C)CO)C(=O)Cc2cc(NC(=O)Nc3cccc4ccccc34)ccc2O[C@H]1CN(C)Cc1ccc(Oc2ccccc2)cc1`: “inactive”.
Next, `O=C(Nc1ccccc1Cl)NC1(C(=O)N2CCCCC2)CCCCC1`: “inactive”; `Cc1ccc(-c2cc(N)n(-c3ccc(C)cc3)n2)cc1`: “inactive”; `C=CCn1c(=O)/c(=C\c2ccsc2)s/c1=C(/C#N)C(=O)NCCN1CCOCC1`: “inactive”.
On to `C[C@H]1CN([C@@H](C)CO)C(=O)c2cc(NC(=O)Nc3ccc(C(F)(F)F)cc3)ccc2O[C@@H]1CN(C)Cc1ccc(C(=O)Nc2ccccc2N)cc1`, for which the result was inactive.
With `C[C@@H]1CCCCO[C@H](CN(C)C(=O)Nc2cccc3ccccc23)[C@H](C)CN([C@H](C)CO)C(=O)c2cc(NS(=O)(=O)c3ccc(Cl)cc3)ccc2O1` the entry was “inactive”; with `Cc1ccc(S(=O)(=O)Nc2ccc3c(c2)C(=O)N([C@@H](C)CO)C[C@H](C)[C@H](CN(C)Cc2ccc(C(F)(F)F)cc2)O3)cc1`, “inactive”.
As to `Cc1ccc(S(=O)(=O)Nc2ccc3c(c2)C(=O)N([C@@H](C)CO)C[C@H](C)[C@H](CN(C)Cc2ccc(C(=O)Nc4ccccc4N)cc2)O3)cc1`, the result was inactive.
With `C[C@H]1CN([C@@H](C)CO)C(=O)c2cc(NS(=O)(=O)c3ccc(Cl)cc3)ccc2O[C@H]1CN(C)Cc1ccc(Oc2ccccc2)cc1` the entry was “inactive”.
With `C[C@@H]1CN([C@H](C)CO)C(=O)c2cc(NS(=O)(=O)c3ccc(Cl)cc3)ccc2O[C@H]1CN(C)C(=O)Nc1cccc2ccccc12` the entry was “inactive”; with `C[C@@H]1CCCCO[C@@H](CN(C)Cc2ccc(C(F)(F)F)cc2)[C@H](C)CN([C@@H](C)CO)C(=O)c2cc(NC(=O)c3ccncc3)ccc2O1`, “inactive”; with `C[C@H]1CCCCO[C@@H](CN(C)C(=O)Nc2ccc3c(c2)OCO3)[C@@H](C)CN([C@@H](C)CO)C(=O)c2cc(NS(=O)(=O)c3cccs3)ccc2O1`, “inactive”.
With `COc1ccc(S(=O)(=O)Nc2ccc3c(c2)C(=O)N([C@@H](C)CO)C[C@H](C)[C@@H](CN(C)S(=O)(=O)c2cccs2)OCCCC[C@@H](C)O3)cc1` the entry was “inactive”; with `CCOc1ccc(C2SCC(=O)N2c2c(C)n(C)n(-c3ccccc3)c2=O)cc1` (stereo not given), “inactive”.
In the case of `COc1ccccc1Oc1ccc2c(c1)C(=O)N(c1ccc(O)cc1)C2=O`, the outcome was inactive.
Regarding `C[C@@H]1CN([C@H](C)CO)C(=O)c2cc(C#CC3CCCCC3)cnc2O[C@@H]1CN(C)C(=O)C1CCCCC1`, the outcome was inactive.
With `COc1ccc(Br)cc1C1SCCN1S(C)(=O)=O` (stereo not given) the entry was “inactive”.
With `CCC12CC3CC(C1)CC(C(=O)NNC(N)=O)(C3)C2` the entry was “inactive”; with `COCCNC(=O)C(c1ccc(C)o1)N(Cc1ccc(OC)cc1)C(=O)Cn1nnc2ccccc21` (stereo not given), “inactive”.
Next, `C=CCOc1ccc(/C(CC)=N/O)cc1OC`: “inactive”.
As to `CS(=O)(=O)N(CC(=O)NCc1ccco1)c1ccc(OCc2ccccc2)cc1`, the outcome was inactive.
Next, `COc1cccc(NC(=O)N(C)C[C@H]2Oc3ncc(C#Cc4ccc(F)cc4)cc3C(=O)N([C@@H](C)CO)C[C@@H]2C)c1`: “inactive”.
Next, `CC(C)NC(=O)N1[C@H](C#N)[C@@H](c2ccc(-c3ccc(F)cc3)cc2)[C@@H]1CO`: “inactive”.
With `N#C[C@H]1[C@H](c2ccc(-c3ccc(F)cc3)cc2)[C@@H](CO)N1C(=O)Cc1ccccc1` the entry was “inactive”.
Take `COc1ccc(-c2ccc([C@H]3[C@@H](C#N)N(C(=O)NC4CCCCC4)[C@@H]3CO)cc2)cc1`: the outcome was inactive.
For the compound `COc1ccc(CC(=O)NC(CC(=O)O)c2cccc([N+](=O)[O-])c2)cc1` (stereo not given), the outcome was inactive.
As for `CC(C)NC(=O)N1[C@@H](C#N)[C@H](c2ccc(-c3ccc(F)cc3)cc2)[C@@H]1CO`, the outcome was inactive.
With `CC(C)NC(=O)N1[C@H](CO)[C@@H](c2ccc(-c3ccc(F)cc3)cc2)[C@@H]1C#N` the entry was “inactive”; with `N#Cc1ccc(Oc2ccc(/C=N/O)cn2)cc1`, “inactive”.
Next, `COc1ccc(N2CCN(C(=O)COc3ccc4c(C)cc(=O)oc4c3C)CC2)cc1`: “inactive”; `C[C@H]1CN([C@@H](C)CO)C(=O)c2cc(NS(=O)(=O)c3ccc(Cl)cc3)ccc2O[C@H]1CN(C)S(=O)(=O)c1cccs1`: “inactive”; `C[C@@H]1CN([C@@H](C)CO)C(=O)c2cc(NC(=O)Nc3ccc(F)cc3)ccc2O[C@@H](C)CCCCO[C@@H]1CN(C)S(=O)(=O)c1cccs1`: “inactive”.
With `COCCCn1cnc2c(c1=O)c1nc3ccccc3nc1n2-c1ccccc1`, the outcome was inactive.
Next, `C[C@@H]1CN([C@@H](C)CO)C(=O)Cc2cc(NC(=O)Cn3cnnn3)ccc2O[C@H]1CN(C)Cc1ccc(Oc2ccccc2)cc1`: “inactive”.
Next, `COc1ccc(N2Nc3n[nH]c(N)c3N2)cc1`: “inactive”.
Next, `C[C@@H]1CCCCO[C@H](CN(C)Cc2ccc(C(F)(F)F)cc2)[C@H](C)CN([C@@H](C)CO)C(=O)c2cc(NC(=O)c3ccncc3)ccc2O1`: “inactive”; `O=C(NC1CCN(C(=O)NCc2ccccc2)CC1)c1ccco1`: “inactive”; `COc1ccc(-c2cnc3c(c2)C(=O)N([C@H](C)CO)C[C@H](C)[C@H](CN(C)S(=O)(=O)c2ccc(C)cc2)O3)cc1`: “inactive”.
Regarding `Cc1noc(C)c1NC(=O)Nc1ccc2c(c1)CC(=O)N([C@H](C)CO)C[C@@H](C)[C@@H](CN(C)Cc1ccc(Cl)c(Cl)c1)O2`, the outcome was inactive.
For `O=CN1CCC(=O)N(Cc2ccccc2)c2ccccc21`, the outcome was inactive.
Next, `COc1cc(NC(=O)c2ccccc2)c(OC)cc1Cl`: “inactive”; `Cc1cccc(NC(=O)c2ccc(OC3CSC3)cc2)c1`: “inactive”; `COc1ccc(C2NC(C(=O)O)Cc3c2[nH]c2ccccc32)cc1OC` (stereo not given): “inactive”.
`O=C1C[C@@H]2c3c(cccc3CN1Cc1ccc(Cl)cc1)C[C@@H](O)[C@H]2O`: the outcome was inactive.
For `O=C1C[C@@H]2c3c(cccc3CN1Cc1ccc(Br)cc1)C[C@@H](O)[C@H]2O`, the result was inactive.
For the compound `COc1ccc(CN2[C@H](CO)[C@H]3c4ccccc4N(C(=O)c4ccccc4)C[C@H]32)cc1`, the outcome was inactive.
With `O=C(CSc1nc2ccccc2[nH]1)Nc1ccc2c(c1)OCCO2` the entry was “inactive”.
As to `CCOc1ccc(NC(=O)CN(Cc2ccccc2)S(C)(=O)=O)cc1`, the result was inactive.
Consider `CCOC(=O)Cc1nnc(NC(=O)COc2ccc(OC)cc2)s1`, for which the result was inactive.
Next, `Cc1cccc(Nc2nc(CC(=O)O)cs2)c1`: “inactive”; `C[C@@H]1CN([C@H](C)CO)C(=O)c2cc(C3=CCCCC3)cnc2O[C@@H]1CN(C)C(=O)c1ccccn1`: “inactive”; `C[C@H]1CN([C@@H](C)CO)C(=O)c2cc(NC(=O)Cc3cn(C)c4ccccc34)ccc2O[C@@H]1CN(C)S(=O)(=O)c1cccs1`: “inactive”.
With `Cc1cc(C)nc(N2CCCC(C(=O)NCc3cccs3)C2)n1` (stereo not given) the entry was “inactive”; with `S=C(NCc1ccc(Cl)cc1)Nc1ccccc1`, “inactive”.
As for `COc1ccc(S(=O)(=O)Nc2ccc3c(c2)CC(=O)N([C@H](C)CO)C[C@H](C)[C@@H](CN(C)Cc2ccc(C(F)(F)F)cc2)O3)cc1`, the result was inactive.
With `Cn1c(-c2sc3cc(C(F)(F)F)cnc3c2-c2cccnc2)n[nH]c1=S` the entry was “inactive”.
